The values that follow come from PubChem BioAssay (NCI).

Compounds without any hit were thinned out: in the full panel of roughly 83,000, 20% have a hit.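 Single-dose data. Exposure time 48 hours. Values below 10 considered active.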 A number with no mark means an inactive call. Activity calls are given as the source filed them.

In the assay the test system is HL-60(TB) leukemia. The experiment in a line: NCI-60 one-dose screen, 48 h (100 = growth as untreated, 0 = no growth, -100 = all killed). Particulars: 10 µM unless noted.
On to `COc1ccc(N=Nc2cc(OC)c(OC)c(OC)c2)cc1`, for which the growth is 42.4%.

In the case of `C=CCC(OC(C)=O)c1ccc(C(C)C)cc1` (stereo not given), the growth is 83.1%.

`CCCCCCCCCCCCCC(=S)NCCCC[C@H](NC(=O)OCc1ccccc1)C(=O)Nc1ccccc1`: the growth is 8.79% (active).

For the molecule `O=C(/C=C/c1ccccc1)Nc1ncc(Cc2ccccc2Cl)s1`, the growth is -10.1% (active).

As for `N=C(N)SCc1c2ccccc2c(CSC(=N)N)c2ccccc12`, the growth was 20.8%.

In the case of `Clc1ccc(Nc2ccnc(NCCNc3ccnc4cc(Cl)ccc34)n2)cc1`, the growth was -71% (active).

For `O=C(Nc1cc(-c2cccnc2)nc(NCCCN2CCOCC2)n1)c1cc(Br)cc(C(F)(F)F)c1`, the growth was 48.5%.

With `COc1ccccc1N1CCN(C(CNS(=O)(=O)c2ccc(Cl)cc2)c2cccnc2)CC1` (stereo not given), the growth was 66.1%.

As to `O=C(Nc1ncc(Cc2cccc(C(F)(F)F)c2)s1)c1ccc2c(c1)OCCO2`, the growth was -46.6% (active).

In the case of `N#Cc1c(N)nn(C(=O)c2ccc(NC(=O)c3ccccn3)cc2)c1-c1ccc(Cl)cc1`, the growth is 69.1%.

For the molecule `COc1cc2cc(CN3CCN(c4nccc(-c5ccc6ccccc6c5)n4)CC3)c(=O)[nH]c2cc1OC`, the growth is 9.75% (active).

Turning to `COc1ccc(-c2nc(Nc3ccc(-c4nc5ccccc5[nH]4)cc3)nc(N3CCOCC3)n2)cc1`, the growth was -46% (active).

For `CCc1ccccc1-n1c(N)c(C#N)c(-c2ccc(Cl)cc2)c(C#N)c1=O`, the growth was 117%.

As to `Cc1ccc(-c2csc(/N=C3\C(=O)Nc4ccccc43)n2)cc1`, the growth is -48% (active).

On to `N#Cc1nc(-c2ccccc2)oc1S(=O)(=O)N1CCN(c2ccccc2)CC1`, for which the growth was 75.6%.

Take `CC(=O)O[C@H]1C[C@@H]2C(C)(C)C(=O)CC[C@@]2(C)c2ccc(C(C)C)cc21`: the growth is 99.2%.

Consider `COC(=O)c1ccc(-n2cc(CCCOS(=O)(=O)c3ccc(F)cc3)nn2)cc1`, for which the growth was 99.6%.

With `O=C(Cc1ccc(/C=C/C(=O)c2ncc[nH]2)cc1)Nc1ccc(F)cc1`, the growth is -17.3% (active).

For `Cc1cccc(Oc2ccc(Nc3ncnc4ccc(NC(=O)CN(C)C)cc34)cc2Cl)c1`, the growth was -48% (active).

Regarding `CCCCCCCCNc1cccc2c1C(=O)c1ccccc1C2=O`, the growth is 73%.

In the case of `Cn1c2ccc(Cl)cc2c2nn(C(=O)c3ccccc3)c(=O)nc21`, the growth was 113%.

As to `CC(=O)c1cccc(O)c1`, the growth is 100%.

Take `Cc1cc(Nc2ccc(OCc3ccccc3)cc2)nc2cc(O)ccc12`: the growth was -44.4% (active).

On to `CCCOC(=O)C1(O)CCCC1`, for which the growth was 107%.

Take `COc1ccc(-n2c(C(O)c3ccccc3)n[nH]c2=S)cc1` (stereo not given): the growth is 119%.
